Laboratory results published in PubChem BioAssay (Tox21).
“And” between values parts separate entries of the source, which are not always exact repeats. Equal entries are not always repeated. A number with no mark means an inactive call. Inconclusive results are not listed. Where a call stands in place of a potency, no number is given. The source made the active and inactive calls. Calls follow the shape of the dose curve; as a rule, active = well fitted curve in the direction sought with a large enough effect in the repeat runs; inconclusive = weak or mixed curves; inactive = no such curve, though single readings can be large; an effect the other way counts as inactive or inconclusive.

Experiments:
[1] = qHTS RealTime-Glo MT Cell Viability Assay in HepG2 cells - 40 hour (AID 1224870); also: nearly all actives have a fitted effect of over 50% in size
Summary of the method: (§1)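 HepG2 cells (600/well) mixed with RealTime-Glo MT reagent, settled 5 h at 37 C/5% CO2 before compound addition. Nonlytic NanoLuc luminescence from viable-cell prosubstrate reduction read repeatedly during 40 h treatment at 37 C.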

[2] = A CellTox Green Cytotoxicity Assay to monitor cytotoxicity in HEK293 cells - 40 hour (AID 1224871); also: nearly all actives have a fitted effect of over 45% in size
Summary of the method: (§2)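 Tox21 screen in HEK293: membrane-impermeant cyanine dye fluoresces on binding dead-cell DNA; compound pinned 5 h post-seeding, plates held at 37 C, signal read repeatedly through 40 h.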

[3] = qHTS RealTime-Glo MT Cell Viability Assay in HEK293 cells - 16 hour (AID 1224872); also: top concentration of the series differs between compounds; nearly all actives have a fitted effect of over 50% in size
Summary of the method: (§3)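 Reads taken at 0, 8, 16, 24, 32 and 40 h from the same wells. HEK293 cells (600/well) carried RealTime-Glo reagents from seeding, with compound added after a 5 h settle at 37 C.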

[4] = qHTS RealTime-Glo MT Cell Viability Assay in HepG2 cells - 8 hour (AID 1224873); also: nearly all actives have a fitted effect of over 55% in size; also: potency is read from the fitted curve at half-maximal effect
Summary of the method: as §1

[5] = qHTS RealTime-Glo MT Cell Viability Assay in HEK293 cells - 40 hour (AID 1224874); conditions: RealTime-Glo luminescence; max response: active compounds read low; also: nearly all actives have a fitted effect of over 50% in size
Summary of the method: (§4)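 HEK293 + NanoLuc + prosubstrate, 600 cells/well; 5 h, 37 C/5% CO2; compound 23 nL in DMSO by pintool; 37 C; luminescence read at 0, 8, 16, 24, 32 and 40 h time points.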

[6] = A CellTox Green Cytotoxicity Assay to monitor cytotoxicity in HEK293 cells - 24 hour (AID 1224875); also: series mostly up to about 77 µM; nearly all actives have a fitted effect of over 45% in size
Summary of the method: as §2

[7] = A CellTox Green Cytotoxicity Assay to monitor cytotoxicity in HepG2 cells - 16 hour (AID 1224876); also: nearly all actives have a fitted effect of over 45% in size
Summary of the method: (§5)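 Measurements at 0, 8, 16, 24, 32 and 40 h of treatment captured CellTox Green fluorescence in HepG2 cells that had been co-plated with reagent and preincubated 5 h at 37 C/5% CO2.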

[8] = qHTS RealTime-Glo MT Cell Viability Assay in HepG2 cells - 32 hour (AID 1224877); also: nearly all actives have a fitted effect of over 55% in size
Summary of the method: (§6)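 HepG2 suspension premixed with RealTime-Glo reagents is plated at 600 cells per well and left 5 h at 37 C/5% CO2. Compounds in DMSO then go in, and bioluminescence reflecting viable cell number is recorded over 40 h.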

[9] = A CellTox Green Cytotoxicity Assay to monitor cytotoxicity in HepG2 cells - 24 hour (AID 1224878); also: nearly all actives have a fitted effect of over 45% in size
Summary of the method: as §5

[10] = A CellTox Green Cytotoxicity Assay to monitor cytotoxicity in HepG2 cells - 40 hour (AID 1224879); also: nearly all actives have a fitted effect of over 40% in size
Summary of the method: as §5

[11] = qHTS RealTime-Glo MT Cell Viability Assay in HEK293 cells - 0 hour (AID 1224880)
Summary of the method: as §4

[12] = A CellTox Green Cytotoxicity Assay to monitor cytotoxicity in HEK293 cells - 32 hour (AID 1224881); also: nearly all actives have a fitted effect of over 40% in size
Summary of the method: as §2

[13] = A CellTox Green Cytotoxicity Assay to monitor cytotoxicity in HepG2 cells - 0 hour (AID 1224882); also: nearly all actives have a fitted effect of over 35% in size
Summary of the method: as §5

[14] = A CellTox Green Cytotoxicity Assay to monitor cytotoxicity in HepG2 cells - 32 hour (AID 1224883); also: nearly all actives have a fitted effect of over 50% in size
Summary of the method: as §5

[15] = A CellTox Green Cytotoxicity Assay to monitor cytotoxicity in HEK293 cells - 8 hour (AID 1224884); also: nearly all actives have a fitted effect of over 35% in size
Summary of the method: as §2

[16] = qHTS RealTime-Glo MT Cell Viability Assay in HepG2 cells - 16 hour (AID 1224885); also: nearly all actives have a fitted effect of over 50% in size; also: potency is read from the fitted curve at half-maximal effect
Summary of the method: as §6

[17] = qHTS RealTime-Glo MT Cell Viability Assay in HEK293 cells - 24 hour (AID 1224886)
Summary of the method: as §3

[18] = qHTS RealTime-Glo MT Cell Viability Assay in HEK293 cells - 8 hour (AID 1224887)
Summary of the method: as §4

[19] = A CellTox Green Cytotoxicity Assay to monitor cytotoxicity in HEK293 cells - 16 hour (AID 1224888); also: nearly all actives have a fitted effect of over 35% in size
Summary of the method: as §2

[20] = qHTS RealTime-Glo MT Cell Viability Assay in HepG2 cells - 0 hour (AID 1224889); also: nearly all actives have a fitted effect of over 50% in size
Summary of the method: as §6

SMILES | outcome [1] | Potency [2] | Potency [3] | Potency [4] | max response [5] | Potency [6] | outcome [7] | outcome [8] | Potency [9] | Potency [10] | outcome [11] | Potency [12] | outcome [13] | Potency [14] | outcome [15] | Potency [16] | Potency [17] | Potency [18] | Potency [19] | Potency [20]
COc1ccc([N+](=O)[O-])cc1N | inactive | inactive | inactive | inactive | -5.95% and 0.4% | inactive | inactive | inactive | inactive | inactive | inactive | inactive | inactive | inactive | inactive | inactive | inactive | inactive | inactive | inactive
CCNc1ccccc1 | inactive | inactive | inactive | inactive | 0.38% and 24% | inactive | inactive | inactive | inactive | inactive | inactive | inactive | inactive | inactive | inactive | inactive | inactive | inactive | inactive | inactive
CCCCCCCO | inactive | inactive | inactive | inactive | 10.9% and 3.74% | inactive | inactive | inactive | inactive | inactive | inactive | inactive | inactive | inactive | inactive | inactive | inactive | inactive | inactive | inactive
C=CC(=O)OCCC(=O)O | inactive | inactive | inactive | inactive | -1.71% and -0.811% | inactive | inactive | inactive | inactive | inactive | inactive | inactive | inactive | inactive | inactive | inactive | inactive | inactive | inactive | inactive
O=C(O)c1ccc(C(=O)O)c(C(=O)O)c1 | inactive | inactive | inactive | inactive | -1.73% and 1.6% | inactive | inactive | inactive | inactive | inactive | inactive | inactive | inactive | inactive | inactive | inactive | inactive | inactive | inactive | inactive
O=C(O)Cn1c(=O)n(Cc2ccc(Br)cc2F)c(=O)c2ccc(Cl)cc21 | inactive | inactive | inactive | 21.9 µM (active) and 8.49 µM (active) |  | inactive | inactive |  | inactive | inactive | inactive | inactive | inactive | inactive | inactive | 24.5 µM (active) |  |  | inactive | inactive
O=[N+]([O-])c1ccc2nc[nH]c2c1 | inactive | inactive | inactive | inactive | 4.04% and -21.2% | inactive | inactive | inactive | inactive | inactive | inactive | inactive | inactive | inactive | inactive | inactive | inactive | inactive | inactive | inactive
Cc1ccc(C(C)C)c(O)c1 | inactive | inactive | inactive | inactive | -11.7% and 0.827% | inactive | inactive | inactive | inactive | inactive | inactive | inactive | inactive | inactive | inactive | inactive | inactive | inactive | inactive | inactive
CCCCCCCC=O | inactive | inactive | inactive | inactive | 1.74% and 27% | inactive | inactive | inactive | inactive | inactive | inactive | inactive | inactive | inactive | inactive | inactive | inactive | inactive | inactive | inactive
C[C@]12CCC(=O)C=C1CC[C@@H]1[C@@H]2[C@@H](O)C[C@@]2(C)[C@H]1CC[C@]2(O)C(=O)CO |  | inactive |  |  |  | inactive | inactive |  | inactive | inactive |  | inactive | inactive | inactive | inactive |  |  |  | inactive | 
C=CCc1ccc(OC)c(OC)c1 | inactive | inactive | inactive | inactive | 0.535% and 0.477% | inactive | inactive | inactive | inactive | inactive | inactive | inactive | inactive | inactive | inactive | inactive | inactive | inactive | inactive | inactive
Brc1ccc(Br)c(Br)c1 | inactive |  | inactive | inactive | -6.36% and -22.4% |  | inactive | inactive | inactive | inactive | inactive |  | inactive | inactive | inactive | inactive | inactive | inactive | inactive | 
CN1C(=O)CC[C@H]1c1cccnc1 | inactive | inactive | inactive | inactive | 1.45% and 7.43% | inactive | inactive | inactive | inactive | inactive | inactive | inactive | inactive | inactive | inactive | inactive | inactive | inactive | inactive | inactive
